Values joined by “and” are separate entries in the source; they are usually repeats but may differ in a detail not shown here. Equal entries are not always repeated. Records with an inconclusive call do not appear. A call without a number means that no potency is given here. The source holds several records for some structures; these can differ, active in one and inactive in another. Active and inactive are the calls of the source. Unless noted, calls follow the shape of the dose curve; as a rule, active = well fitted curve in the direction sought with a large enough effect in the repeat runs; inconclusive = weak or mixed curves; inactive = no such curve, though single readings can be large; an effect the other way counts as inactive or inconclusive.
How the values were obtained:
[1] = qHTS assay for small molecule disruptors of the mitochondrial membrane potential - cell viability (AID 720634; calls by dose curve; also: nearly all actives have a fitted effect of over 20% in size; also: potency is read from the fitted curve at half-maximal effect)
In short: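 Human hepatoma HepG2 cells were treated for 1 hr with test chemicals, then given m-MPI dye and CellTiter-Glo. Cell viability reflects luminescence proportional to cellular ATP.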

[2] = qHTS assay to test for compound auto fluorescence at 590 nm (red) in HepG2 cells (AID 720674)
In short: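 1 hr compound incubation on HepG2 cells, 37 C, 5% CO2; plate read ex 540 nm / em 590 nm; intensities reported as Rose Bengal sodium equivalents.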

[3] = qHTS assay to test for compound auto fluorescence at 535 nm (green) in HepG2 cells (AID 720675)
[4] = qHTS assay to test for compound auto fluorescence at 460 nm (blue) in HEK293 cells (AID 720678)
In short: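 Intrinsic compound fluorescence is recorded in live HEK293 cultures after overnight incubation at 37C, 5% CO2, using excitation 405 nm and emission 460 nm. Values are referenced to triamterene.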

[5] = qHTS assay to test for compound auto fluorescence at 590 nm (red) in HEK293 cells (AID 720679)
In short: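 Red autofluorescence, HEK293 cells: 2,000 cells/well; attach 4-5 hr 37C; add 23 nL cpd or DMSO; incubate o/n 37C 5% CO2; read Ex540/Em590; Rose Bengal sodium reference.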

[6] = qHTS assay to test for compound auto fluorescence at 460 nm (blue) in HEK293 cell free culture (AID 720681)
In short: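 Blue fluorescence (Ex 405/Em 460 nm, triamterene-equivalent) was read immediately after pin transfer of compound or DMSO into medium (DMEM, 10% FBS) without cells.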

[7] = qHTS assay to test for compound auto fluorescence at 535 nm (green) in HEK293 cell free culture (AID 720682)
In short: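 Measurement is a direct plate read of green fluorescence (485 nm in, 535 nm out) after compound addition to serum-supplemented DMEM lacking cells, with fluorescein used to express intensities.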

[8] = qHTS assay to test for compound auto fluorescence at 590 nm (red) in HEK293 cell free culture (AID 720683)
In short: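 Red-channel autofluorescence of compounds in culture medium (DMEM, 10% FBS), no cells, measured at 540/590 nm. Rose Bengal sodium is the reference fluorophore for equivalence.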

[9] = qHTS assay to test for compound auto fluorescence at 590 nm (red) in HepG2 cell free culture (AID 720684)
In short: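 Steps: dispense MEM/10% FBS medium, no cells; pin compound or DMSO vehicle; read red channel, Ex/Em 540/590 nm. Output given as Rose Bengal sodium equivalents.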

[10] = qHTS assay to test for compound auto fluorescence at 535 nm (green) in HepG2 cell free culture (AID 720686)
[11] = qHTS assay to test for compound auto fluorescence at 460 nm (blue) in HepG2 cells (AID 720687)
In short: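 Blue-channel autofluorescence (Ex/Em 405/460 nm, triamterene-equivalent) was measured after 1 hr compound exposure at 37 C, 5% CO2. Cells were HepG2, plated overnight at 37 C in MEM plus 10% FBS.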

[12] = qHTS assay to identify small molecule antagonists of the glucocorticoid receptor (GR) signaling pathway - cell viability counter screen (AID 720693); also: nearly all actives have a fitted effect of over 55% in size; also: potency is read from the fitted curve at half-maximal effect
[13] = qHTS assay to identify small molecule antagonists of the estrogen receptor alpha (ER-alpha) signaling pathway - cell viability counter screen (AID 743074; calls by dose curve;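 also: HEK293 cells carrying ER-alpha-UAS-bla reporter stimulated with 17beta-estradiol; nearly all actives have a fitted effect of over 45% in size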; also: potency is read from the fitted curve at half-maximal effect)
[14] = target: Aromatase (Homo sapiens) (UniProt P11511); assay: qHTS assay to identify aromatase inhibitors (AID 743083); also: nearly all actives have a fitted effect of over 55% in size; also: potency is read from the fitted curve at half-maximal effect
[15] = qHTS assay to identify aromatase inhibitors - cell viability counter screen (AID 743084);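 also: cells stimulated with testosterone during compound exposure; nearly all actives have a fitted effect of over 55% in size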; also: potency is read from the fitted curve at half-maximal effect
[16] = target: Aryl hydrocarbon receptor (Homo sapiens) (UniProt P35869); assay: qHTS assay to identify small molecule that activate the aryl hydrocarbon receptor (AhR) signaling pathway (AID 743085);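 also: HG2L7.5c1 human HepG2 liver cells with stably integrated DRE-driven firefly reporter; series mostly up to about 70 µM; nearly all actives have a fitted effect of over 15% in size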
In short: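 24 h compound exposure, 37C, HepG2-derived HG2L7.5c1 cells with DRE-responsive luciferase. Readouts: fluorescence viability, then luminescence at room temperature after 30 min.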

[17] = qHTS assay to identify small molecule that activate the aryl hydrocarbon receptor (AhR) signaling pathway - cell viability counter screen (AID 743086); also: nearly all actives have a fitted effect of over 45% in size; also: potency is read from the fitted curve at half-maximal effect
In short: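 Cytotoxicity counter screen: CellTiter-Fluor signal (30 min, 37 C) in 4000 HepG2 cells/well carrying the DRE-luciferase reporter, following 24 h compound exposure at 37 C.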

[18] = qHTS assay for small molecule agonists of the p53 signaling pathway - cell viability (AID 651633; calls by dose curve; also: nearly all actives have a fitted effect of over 30% in size; also: potency is read from the fitted curve at half-maximal effect)
In short: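 Viability counter-read: CellTiter-Glo luminescence (30 min, room temperature) in the same p53RE-bla plates. These plates had been exposed to compounds for 16 h at 37 C.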

[19] = qHTS assay for identifying genotoxic compounds that show differential cytotoxicity against isogenic chicken DT40 cell lines with known DNA damage response pathways - Rad54/Ku70 mutant cell line (AID 743015); also: nearly all actives have a fitted effect of over 60% in size; also: potency is read from the fitted curve at half-maximal effect
[20] = qHTS assay to identify small molecule antagonists of the androgen receptor (AR) signaling pathway - cell viability counter screen (AID 743033; also: nearly all actives have a fitted effect of over 45% in size; also: potency is read from the fitted curve at half-maximal effect)

Chain of Aryl hydrocarbon receptor (Homo sapiens) (P35869 whole entry, looked up): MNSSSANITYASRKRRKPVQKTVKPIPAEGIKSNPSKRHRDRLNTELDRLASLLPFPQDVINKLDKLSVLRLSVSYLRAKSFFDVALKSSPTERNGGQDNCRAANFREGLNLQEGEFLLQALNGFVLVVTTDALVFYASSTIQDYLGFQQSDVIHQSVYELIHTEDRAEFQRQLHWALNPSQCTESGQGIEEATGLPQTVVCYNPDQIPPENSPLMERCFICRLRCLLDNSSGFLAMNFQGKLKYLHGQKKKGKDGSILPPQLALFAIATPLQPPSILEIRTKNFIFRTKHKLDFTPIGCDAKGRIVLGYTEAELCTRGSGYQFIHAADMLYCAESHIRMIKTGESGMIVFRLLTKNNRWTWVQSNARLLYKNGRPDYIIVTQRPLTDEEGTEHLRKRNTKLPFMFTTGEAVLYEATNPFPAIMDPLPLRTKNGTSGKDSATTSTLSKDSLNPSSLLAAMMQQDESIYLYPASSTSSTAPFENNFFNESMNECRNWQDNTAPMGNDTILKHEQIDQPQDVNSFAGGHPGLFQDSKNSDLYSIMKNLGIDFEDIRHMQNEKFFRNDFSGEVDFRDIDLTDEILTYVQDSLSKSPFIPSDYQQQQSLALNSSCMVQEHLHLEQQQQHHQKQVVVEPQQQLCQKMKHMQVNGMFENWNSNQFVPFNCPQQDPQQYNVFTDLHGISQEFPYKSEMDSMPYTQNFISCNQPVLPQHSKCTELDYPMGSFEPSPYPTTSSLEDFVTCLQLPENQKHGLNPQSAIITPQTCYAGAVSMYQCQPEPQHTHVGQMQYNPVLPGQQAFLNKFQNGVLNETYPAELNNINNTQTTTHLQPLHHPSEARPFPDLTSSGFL
Chain of Aromatase (Homo sapiens) (P11511 whole entry, looked up): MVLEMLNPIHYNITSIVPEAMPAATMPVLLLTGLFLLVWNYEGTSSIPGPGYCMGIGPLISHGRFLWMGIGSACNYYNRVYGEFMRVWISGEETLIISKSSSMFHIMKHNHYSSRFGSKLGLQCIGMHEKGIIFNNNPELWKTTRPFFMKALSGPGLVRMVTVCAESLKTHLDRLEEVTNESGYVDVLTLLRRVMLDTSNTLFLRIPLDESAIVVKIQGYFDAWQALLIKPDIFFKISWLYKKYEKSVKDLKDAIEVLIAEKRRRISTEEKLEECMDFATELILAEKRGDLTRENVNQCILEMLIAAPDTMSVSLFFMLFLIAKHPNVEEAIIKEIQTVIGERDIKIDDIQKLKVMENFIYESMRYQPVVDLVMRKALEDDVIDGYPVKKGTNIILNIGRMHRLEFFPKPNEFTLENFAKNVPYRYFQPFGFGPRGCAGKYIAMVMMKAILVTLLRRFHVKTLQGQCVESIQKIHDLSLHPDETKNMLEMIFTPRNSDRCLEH

SMILES | Potency [1] | outcome [2] | Potency [3] | Potency [4] | outcome [5] | Potency [6] | Potency [7] | outcome [8] | outcome [9] | Potency [10] | Potency [11] | Potency [12] | Potency [13] | Potency [14] | Potency [15] | Potency [16] | Potency [17] | Potency [18] | Potency [19] | Potency [20]
C=C[C@H]1CN2CC[C@H]1C[C@@H]2[C@@H](O)c1ccnc2ccccc12 | inactive | inactive | inactive | inactive | inactive | inactive | inactive | inactive | inactive | inactive | inactive | inactive | inactive | inactive | inactive | inactive | inactive | – | – | –
N#CC(C#N)=Cc1cc(O)c(O)c(O)c1 | inactive | inactive | – | inactive | inactive | inactive | inactive | inactive | inactive | – | inactive | inactive | inactive | – | 26.6 µM (active) | – | 13.3 µM (active) | inactive | 21.1 µM (active) | inactive
Cc1nnc2n1-c1ccc(Cl)cc1C(c1ccccc1)=NC2 | inactive | inactive | inactive | inactive | inactive | inactive | inactive | inactive | inactive | inactive | inactive | inactive | inactive | inactive | inactive | inactive | inactive | inactive | – | inactive
CC[C@H]1[C@@H]2C[C@H]3[C@@H]4N(C)c5ccccc5[C@]45C[C@@H](C2[C@H]5O)N3[C@@H]1O (some centres undefined) | inactive | inactive | inactive | inactive | inactive | inactive | inactive | inactive | inactive | inactive | inactive | inactive | inactive | inactive | inactive | inactive | inactive | inactive | inactive | inactive
C[C@]12CCC(=O)C[C@@H]1CC[C@@H]1[C@@H]2CC[C@@]2(C)[C@H]1CC[C@]2(C)O | inactive | inactive | inactive | inactive | inactive | inactive | inactive | inactive | inactive | inactive | inactive | inactive | inactive | inactive | inactive | inactive | inactive | – | inactive | inactive
CCNC1(c2cccs2)CCCCC1=O (centres undefined) | inactive | inactive | inactive | inactive | inactive | inactive | inactive | inactive | inactive | inactive | inactive | inactive | inactive | inactive | inactive | inactive | inactive | inactive | inactive | inactive
C/C=C(\CC)C(=O)NC(N)=O | inactive | inactive | inactive | inactive | inactive | inactive | inactive | inactive | inactive | inactive | inactive | inactive | inactive | inactive | inactive | inactive | inactive | inactive | inactive | inactive
CN[C@@]1(c2ccccc2Cl)CCCCC1=O | inactive | inactive | inactive | inactive | inactive | inactive | inactive | inactive | inactive | inactive | inactive | inactive | inactive | inactive | inactive | inactive | inactive | inactive | inactive | inactive
C=CCN1CC[C@]23c4c5ccc(O)c4O[C@H]2[C@@H](O)C=C[C@H]3[C@H]1C5 | inactive | inactive | inactive | inactive | inactive | inactive | inactive | inactive | inactive | inactive | inactive | inactive | inactive | inactive | inactive | inactive | inactive | inactive | inactive | –
Oc1cc[c]([Hg][Cl])cc1 | 16.8 µM (active) | inactive | inactive | inactive | inactive | inactive | inactive | inactive | inactive | inactive | inactive | 6.74 µM (active) and 19 µM (active) | 21.3 µM (active) and inactive | 6.68 µM (active) and 13.3 µM (active) | 6.68 µM (active) and 11.9 µM (active) | inactive | 13.3 µM (active) | 9.44 µM (active) and 16.8 µM (active) | 0.473 µM (active) | 7.56 µM (active) and 19 µM (active)
CN1C(=O)CC(=O)N(c2ccccc2)c2cc(Cl)ccc21 | inactive | inactive | inactive | inactive | inactive | inactive | inactive | inactive | inactive | inactive | inactive | inactive | inactive | inactive | inactive | inactive | inactive | inactive | inactive | inactive
C[C@@H](Cc1ccccc1)NCCC(c1ccccc1)c1ccccc1 | inactive | inactive | inactive | inactive | inactive | inactive | inactive | inactive | inactive | inactive | inactive | inactive | inactive | inactive | inactive | inactive | – | inactive | 7.17 µM (active) | inactive

From PubChem BioAssay (Tox21)
